Source: PubChem BioAssay
Most compounds without a hit are left out; they make up all but 9.6% or so of the library.
PTEN del growth = growth suppression of PTEN-null HCT116, primary screen, cell-based, CellTiter-Glo | HCT116 PTEN-null viability, 60 h; stronger effect = lower value | viability, % at 10 µM | hit rate 1.2% among 140,000;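 active = viability at or below a set limit, 4 SD under the median of all tested compounds, cut at about 3.7% in these data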;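 note: PTEN knockout HCT116 line with beta catenin targeted HCT116 as companion control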
Insulin prom inh = inhibitors of insulin promoter-driven GFP, primary screen, imaging, TRM-6 cells (human fetal islet line), eGFP reporter, cell count. reporter expression induced with tamoxifen. AID 1273, 2008. inhibition, % at 2 µM. hit rate 0.9% among 130,000;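 active = inhibition above the mean plus 3 SD, with well images judged a real hit on visual review, cut at about 60% in these data, passing the limit was not always enough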
Insulin prom up = insulin promoter activators in MIN6 cells, imaging, high-content screening, mouse beta cells. MIN6 insulin promoter-GFP reporter; stronger effect = higher value. z-score at 5 µM. hit rate 0.3% among 190,000. AID 1625, 2009;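 active = z-score above 3 at 5 µM with at least 500 cells counted in the well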
Autophagy mod = autophagy modulators in MEF cells, primary screen, imaging, high-content, MEF GFP-LC3; MEF GFP-LC3 puncta imaging; test concentration mostly 10 µM; calls only at 10 µM (by protocol); hit rate 0.98% among 190,000;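 active = percentage of spot-positive cells more than 3 SD above its plate mean, without a fluorescence outlier flag or 80% toxicity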;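 note: spot-positive cell cutoff set from DMSO-treated cells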
bCat KO growth = primary screen for growth suppressors in beta-catenin knockout HCT116 cells (colon tumor, human). hit rate 1.5% among 140,000. AID 818, 2007. HCT116 beta-catenin knockout viability, CellTiter-Glo, 60 h; stronger effect = lower value. viability, % at 10 µM;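 active = viability at or under a set limit, the compound median less 4 SD, cut at about 6% in these data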;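 note: 0% = Hyamine 1622 control at 20 µM and 100% = untreated cell control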
Lmaj promast = Leishmania major promastigote growth inhibition, primary screen; Leishmania major promastigotes, resazurin fluorescence viability; hit rate 9% among 200,000; AID 1063, 2008; inhibition, % at 10 µM; in the data active = inhibition above about 50%;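 note: promastigotes grown with compound for 44 hours at 28 °C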
An asterisk follows results filed as active; i = inactive; / = no result shown; + = active, no number.

SMILES	PTEN del growth	Insulin prom inh	Insulin prom up	Autophagy mod	bCat KO growth	Lmaj promast
Cc1nc2ccccc2c2c(N)c3ccccc3n12	/	/	-0.21	i	/	51.0*
O=C(NCCCN1CCN(c2ccccc2F)CC1)Nc1ccccc1[N+](=O)[O-]	/	78.4*	-0.19	i	/	7.2
COc1ccc(S(=O)(=O)Nc2ccc3c(c2)OCO3)cc1	94.5	-9.3	-0.61	i	98.0	-2.2
CCCCc1nc(SCCOC)c2c(=O)n(C)c(=O)n(C)c2n1	/	/	-0.91	i	/	2.9
COc1cc(CNCc2ccccc2)cc(Cl)c1OC	/	/	0.06	i	/	65.6*
CCOc1ccc(OCCn2ccnc2)cc1	98.8	-49.0	1.06	i	95.2	28.6
COc1ccc(C2c3c(ncn(CCN4CCOCC4)c3=N)Oc3ccc4ccccc4c32)cc1 (stereo unspecified)	1.1*	-10.8	-1.05	i	1.5*	100.0*
Cc1cc(O)c2c(c1)C(O)(C1OC(CO)C(O)C(O)C1O)c1cccc(O)c1C2=O (stereo unspecified)	94.8	4.8	0.4	i	99.7	-5.6
N#Cc1cccn1-c1nccs1	/	54.5	1.33	i	/	-6.4
Cc1ccc(C(C#N)c2ccc3c(C(F)(F)F)cc(C(F)(F)F)nc3n2)cc1 (stereo unspecified)	19.6	5.4	0.87	+	27.8	-1.9
Cc1ccc(-c2nc(NCc3cccnc3)c3ccccc3n2)cc1	72.3	/	-0.21	i	81.5	82.7*
CCCCNC(=O)CSc1nc2ccccc2c(=O)n1C1CCCC1	74.5	/	-0.02	i	77.4	94.9*
Cc1cc(C)cc(CSCC(=O)NN=C2CCCCCC2)c1	99.4	-46.7	-0.33	i	102.9	6.0
CCCOc1ccc(OCCCCNC(C)CC)cc1 (stereo unspecified)	96.7	46.7	/	i	86.2	98.8*
CN(c1ccccc1)c1ccc(/C=C(\CCC(=O)O)c2nc3ccccc3s2)cc1[N+](=O)[O-]	95.1	-19.2	-0.14	i	93.9	44.1
COc1ccc(C(=O)Cn2c(C)nc([N+](=O)[O-])c2Br)cc1	/	/	-0.94	/	/	/
Cc1cc(C)cc(NC(=O)CCN2CC(C)OC(C)C2)c1 (stereo unspecified)	80.6	/	-1.01	i	80.1	80.3*
Cc1c(/C=N/NC(=O)CNc2ccccc2)c2ccccn2c1C(=O)c1ccncc1	58.1	/	0.22	i	55.8	99.5*
C=CCn1c(N)c(C(=O)OC(C)(C)C)c2nc3ccccc3nc21	68.5	3.2	0.32	i	76.8	26.4
OCC1(CCOc2ccccc2)CCN(CC2=Cc3cc(Cl)ccc3OC2)CC1	/	/	-0.4	i	/	94.0*
Cn1c2c(c(=O)n(C)c1=O)C(C(F)(F)F)(C(F)(F)F)N=C(CCC1CCCCC1)N2	15.0	-19.4	-2.19	i	16.5	90.0*
O=C(N/N=C/c1sc2ccccc2c1O)c1ccccc1	3.7*	-5.9	-0.14	i	4.0*	97.9*
COC(=O)C1=C(N)Oc2cc(C)n(CCc3ccccc3)c(=O)c2C1c1cccnc1 (stereo unspecified)	100.0	/	0.27	i	94.2	98.4*
CC(NC(=O)C1CCCC1)C1CC2CCC1C2 (stereo unspecified)	88.0	71.4*	1.09	i	89.3	-2.4
Cc1ccc(S(=O)(=O)Nc2ccc3c4c(cccc24)CC3)c(C)c1	/	-20.9	/	i	/	5.5
SMILES	PTEN del growth	Insulin prom inh	Insulin prom up	Autophagy mod	bCat KO growth	Lmaj promast
COc1ccc(C(=O)Nc2nnc(-c3ccco3)s2)cc1	1.8*	/	/	i	1.6*	19.0
CC(C)CC(=O)/C(=C\c1ccc(Cl)cc1Cl)n1cncn1	1.3*	57.1	-0.6	i	1.6*	100.4*
O=C(NCCCN1CCCCCC1)c1ccc2c(Cl)c3c(nc2c1)CCCC3	/	-100.0	-0.56	i	/	73.0*
CC(=O)Nc1sc(C)c(C)c1C(=O)OCC(=O)Nc1cc(S(=O)(=O)N2CCCCC2)ccc1Cl	3.1*	0.0	0.33	i	40.4	7.3
Cc1cc[n+](C(C)C(=O)c2ccc(-c3ccccc3)cc2)cc1 (stereo unspecified)	/	41.2	-0.34	i	/	89.9*
Cc1ccc(C)c(-n2c3nc(=O)n(C)c(=O)c-3cc3ccccc32)c1	/	/	0.19	/	/	/
O=C(O)C1C2C=CC3(CN(c4cccc(C(F)(F)F)c4)C(=O)C13)O2 (stereo unspecified)	83.8	35.7	0.42	i	86.2	-4.1
